The whole screen tested about 13,000 compounds, of which about 3,200 (25%) showed an effect of 50% or more. The list shows a part of the results.

The test concerns P. falciparum stage V gametocytes. Further details: BacTiter-Glo ATP luminescence viability of purified stage V gametocytes in 384-well plates, per cent inhibition versus DMSO. Particulars: 48 h, 5 µM; inhibitor.
Consider `COc1cc2nc(N3CCC(CNC(=O)c4ccc(-c5ccc(C(=O)N(C)C)cc5)c(OCCO)c4)CC3)nc(N)c2cc1OC` [TCMDC-138742], for which the “% Inhibition” value amounted to 39.21%.
`COc1c(C)[nH]c(C)c(-c2ccc(Oc3cccc(C(F)(F)F)c3)cc2)c1=O` [TCMDC-135253]: the “% Inhibition” value came out at 67.89%.
Regarding `COc1ccc2nc(C)cc(N/N=C/C=C/c3ccccc3)c2c1` [TCMDC-142095], the “% Inhibition” value turned out to be 88.89%.
`COc1cncc(/C=C/c2cncc(C(=O)NCCc3ccc(Cl)cc3Cl)c2)c1` [TCMDC-134508]: the “% Inhibition” value is on record as -1.142%.
In the case of `c1cc2nc(CCCCCc3nc4ccc(C5=N[C@@H]6CCCC[C@@H]6N5)cc4[nH]3)[nH]c2cc1C1=N[C@@H]2CCCC[C@@H]2N1` [TCMDC-137237], the “% Inhibition” value was determined as -19.86%.
Then `CN(C)Cc1ccc(-c2ccc(NC(=O)c3ccc4c(=O)n(Cc5ccoc5)cnc4c3)cc2)cc1` [TCMDC-132368], with 79.58%; and `CC(CCc1ccccc1)NCC(O)c1ccc2c(c1)S(=O)(=O)c1ccccc1N2` (stereo not drawn) [TCMDC-131254], with -29.84%; and `N#Cc1ccc2c(c1)CCN(CCC1CCC(NC(=O)c3cc4ccc(Br)cc4[nH]3)CC1)C2` (stereo not drawn) [TCMDC-139195], with -25.15%.
As for `Cc1ccc(Nc2nc(NN=Cc3ccc(-c4ccc([N+](=O)[O-])cc4)o3)nc(N3CCOCC3)n2)cc1Cl` [TCMDC-123853], the “% Inhibition” value is given as 16.13%.
Then `Cc1cccc2nc(-c3ccc(-c4cccc(CN5CCC(CCN6CCCCC6)CC5)c4)s3)[nH]c12.O=C(O)C(F)(F)F` [TCMDC-133923], with 107.3%.
As for `COc1ccc(NC(=O)c2cc(-c3ccc(NC(C)=O)cc3)cnc2N)cc1` [TCMDC-135658], the “% Inhibition” value worked out at 32%.
Consider `CC(C)NCc1ccc(-c2cccc(NC(=O)c3cccc(Cl)c3)c2)cc1` [TCMDC-132642], for which the “% Inhibition” value is recorded as 18.79%.
For `CC(C)(C)c1ccc(N2C(N)=NC(N)=NC2(C)C)cc1` [TCMDC-137713], the “% Inhibition” value is given as 2.693%.
Next, `CC1CCCN1Cc1ccc(-c2ccc3c(=O)cc(CCc4cccc(F)c4F)n(CC(=O)N(C)Cc4ccc(-c5ccc(C(F)(F)F)cc5)cc4)c3n2)cc1` (stereo not drawn) [TCMDC-136564]: 30.5%; `O=C(Nc1cccc(-c2cccc(-c3nc4ccc(C(F)(F)F)cc4[nH]3)c2)c1)c1cccnc1Cl` [TCMDC-136838]: -52.15%; `CCc1c(C)nc(-n2nc(C)cc2NC(=O)c2cccc3ccccc23)[nH]c1=O` [TCMDC-124936]: 19.12%.
`O=C(Nc1cc(Cl)cc(Cl)c1)c1cnn(-c2ccc(F)cc2)c1C1CCNCC1` [TCMDC-124410]: the “% Inhibition” value is given as 50.02%.
For `COc1ccc2c(c1)c(C1CCN(CCCCNC(=O)c3ccc(-c4ccc(C(F)(F)F)cc4)cc3)CC1)cn2C(C)C` [TCMDC-138801], the “% Inhibition” value is on record as 16.06%.

Source of the values: PMC4552634, “A New Set of Chemical Starting Points with Plasmodium falciparum Transmission-Blocking Potential for Antimalarial Drug Discovery” (PLoS ONE, 2015).
